In PubChem BioAssay:
Active and inactive are the calls of the source.

Legend:
Albumin (Bos taurus) = Albumin (Bos taurus) (UniProt P02769); experiment: bovine serum albumin binders on microarray, profiling panel, artefact control for SMM control protein annotation, biochemical, small-molecule microarray, Alexa647 label, 635/667 nm fluorescence (AID 1118); conditions: BSA-A647 binding, fluorescence 635 nm, higher = more signal;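 further: score merges 667 nm emission intensity and signal-to-noise per printed compound spot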
[1] = small-molecule microarray binders of probe aXIP, primary screen, biochemical, NeuroSMM set, 635/667 nm fluorescence (AID 1119); conditions: higher = more signal, called active from +8 up or from −8 down;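 further: probe is the protein aXip251-270 applied at 1 µg/mL to compound-printed slides; binding of probe to printed compounds measured as 667 nm fluorescence plus signal to noise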
[2] = small-molecule binders of probe aNOTCH3, primary screen, biochemical, small-molecule microarray, 635/667 nm fluorescence (AID 1120); conditions: higher = more signal;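 further: probe is a biotin-tagged antibody raised against NOTCH3 rather than NOTCH3 protein; score merges spot fluorescence near 667 nm with spot signal to noise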
[3] = small-molecule binders of probe aNOTCH2, primary screen, biochemical, small-molecule microarray, 635/667 nm fluorescence (AID 1121); conditions: higher = more signal;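 further: score merges feature fluorescence read at 667 nm with its signal to noise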
[4] = biological target: Carbonic anhydrase 2 (Homo sapiens) (UniProt P00918); experiment: CAII small-molecule binders, profiling panel, biochemical, small-molecule microarray, Alexa647-labelled CAII (AID 1122); conditions: CAII-A647 binding fluorescence, higher = more signal
[5] = COS7 lysate on small-molecule microarray, probe aHis, 635 nm (AID 1123); conditions: COS7 cell lysate, fluorescence, higher = more signal;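 further: z-score combines 667nm fluorescence intensity with signal-to-noise per printed compound spot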
[6] = compound binding in COS7 lysate, probe aLAP1, primary screen, cell lysate, small-molecule microarray (AID 1124); conditions: probe aLAP1, fluorescence, higher = more signal;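 further: lysate comes from COS7 cells expressing LAP1 and is applied at 0.3 µg/mL; score merges spot fluorescence near 667 nm with signal-to-noise over triplicate slides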
Sam68 (KHDRBS1) = experiment: Sam68 small-molecule binders, primary screen, biochemical, small-molecule microarray, 635 nm fluorescence (AID 1125); conditions: small-molecule microarray binding, higher = more signal;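 further: score merges 667 nm channel intensity with signal to noise over triplicate slides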
[7] = system: Chordin-like protein 2 (CHRDL2); experiment: CHRDL2 small-molecule binders, primary screen, biochemical, small-molecule microarray, 635 nm fluorescence (AID 1126); conditions: small-molecule microarray binding, fluorescence 635 nm; higher = more signal;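 further: printed compound slides probed with Chrdl2 protein at 4 µg/mL for 1 h at 4 C; score merges 667 nm emission intensity with signal to noise over three replicate slides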
[8] = biological target: Concanavalin-A (Canavalia ensiformis) (UniProt P02866); experiment: ConA small-molecule binders, primary screen, artefact control for SMM control protein annotation, biochemical, small-molecule microarray, Alexa647 label, 635 nm (AID 1127); conditions: ConA-A647 binding fluorescence, higher = more signal;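 further: z combines 667 nm emission intensity with signal-to-noise across three replicate slides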
[9] = anti-His antibody binders, primary screen, artefact control for SMM control protein annotation, biochemical, small-molecule microarray, 635 nm fluorescence (AID 1128); conditions: anti-His Alexa647 antibody binding, higher = more signal;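 further: score merges feature fluorescence with signal-to-noise for each printed compound spot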
[10] = system: Human papillomavirus type 1a E7 protein (residues 1-88); experiment: HPV1a E7 small-molecule binders, primary screen, biochemical, small-molecule microarray, residues 1-88, 635 nm (AID 1129); conditions: small-molecule microarray binding, fluorescence 635 nm; higher = more signal
[11] = biological target: Focal adhesion kinase 1 (Homo sapiens) (UniProt Q05397); experiment: small-molecule microarray binders of FAK, primary screen, biochemical, 635/667 nm fluorescence, BSA, DTT (AID 1130); conditions: PTK2 binding, 635 nm fluorescence, higher = more signal;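 further: composite of spot emission at 667 nm and signal to noise over triplicate slides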
[12] = system: Fibrinogen (Alexa647-labelled); experiment: fibrinogen binders on compound microarrays, profiling panel, artefact control for SMM control-protein annotation, biochemical, small-molecule microarray, 635/667 nm fluorescence (AID 1131); conditions: fibrinogen-A647 binding fluorescence, higher = more signal;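 further: z-score merges 667 nm fluorescence with per-spot signal-to-noise over triplicate slides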
[13] = biological target: Follistatin (Homo sapiens) (UniProt P19883); experiment: follistatin binders on small-molecule microarrays, primary screen, biochemical, small-molecule microarray, 635/667 nm fluorescence (AID 1132); conditions: FST binding, 635 nm fluorescence, higher = more signal
[14] = biological target: Fibroblast growth factor 2 (Homo sapiens) (UniProt P09038); experiment: FGF2 binders on small-molecule microarrays, primary screen, biochemical, small-molecule microarray, 635/667 nm fluorescence (AID 1133); conditions: small-molecule microarray binding, FGF2, fluorescence 635/667; higher = more signal
[15] = mitochondrial membrane potential change in A549 cells, profiling panel, cell-based, JC-1 fluorescence, basal, 24 h, 100 nL (AID 1138); conditions: higher = more signal;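 further: A549 lung adenocarcinoma cells under basal conditions with no added stimulus; test concentration not given here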
Lefty1 = Lefty1 binders on small-molecule microarrays, primary screen, biochemical, small-molecule microarray, 635/667 nm fluorescence (AID 1139); conditions: small-molecule microarray binding, fluorescence 635/667; higher = more signal
[16] = system: wheat germ agglutinin (Triticum aestivum), Alexa647-labelled; experiment: wheat germ agglutinin binders on compound microarrays, profiling panel, artefact control for SMM control-protein annotation, biochemical, small-molecule microarray, 635/667 nm fluorescence (AID 1140); conditions: WGA-A647 binding, 635 nm fluorescence, higher = more signal;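 further: score merges 667 nm feature emission with signal to noise over triplicate slides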
[17] = biological target: Luciferin 4-monooxygenase (Photinus pyralis) (UniProt P08659); experiment: firefly luciferase enzyme inhibitors, primary screen, biochemical, luminescence, purified enzyme, 2006 set (AID 1141); conditions: SteadyGlo luminescence, 30 min, higher = more signal, called active from +8 up or from −8 down;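 further: cell-free assay with purified firefly luciferase at 100 ng per well in PBS; test concentration not given here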
Sequence of Luciferin 4-monooxygenase (Photinus pyralis) (P08659 whole entry, looked up): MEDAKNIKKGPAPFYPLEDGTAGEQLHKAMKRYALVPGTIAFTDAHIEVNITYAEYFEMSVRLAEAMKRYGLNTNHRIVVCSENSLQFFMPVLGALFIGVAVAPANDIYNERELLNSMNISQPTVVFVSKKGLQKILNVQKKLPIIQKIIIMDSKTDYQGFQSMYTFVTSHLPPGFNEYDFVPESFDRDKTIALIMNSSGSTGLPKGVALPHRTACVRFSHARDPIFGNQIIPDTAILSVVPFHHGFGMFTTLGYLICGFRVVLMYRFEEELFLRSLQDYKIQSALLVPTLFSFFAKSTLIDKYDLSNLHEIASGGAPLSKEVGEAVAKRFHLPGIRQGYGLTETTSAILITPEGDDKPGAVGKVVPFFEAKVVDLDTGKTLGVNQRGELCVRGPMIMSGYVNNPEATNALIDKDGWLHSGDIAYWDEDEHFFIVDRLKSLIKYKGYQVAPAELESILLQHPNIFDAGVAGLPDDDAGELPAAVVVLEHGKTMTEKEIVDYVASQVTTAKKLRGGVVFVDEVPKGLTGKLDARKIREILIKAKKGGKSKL

Sequence of Concanavalin-A (Canavalia ensiformis) (P02866 whole entry, looked up): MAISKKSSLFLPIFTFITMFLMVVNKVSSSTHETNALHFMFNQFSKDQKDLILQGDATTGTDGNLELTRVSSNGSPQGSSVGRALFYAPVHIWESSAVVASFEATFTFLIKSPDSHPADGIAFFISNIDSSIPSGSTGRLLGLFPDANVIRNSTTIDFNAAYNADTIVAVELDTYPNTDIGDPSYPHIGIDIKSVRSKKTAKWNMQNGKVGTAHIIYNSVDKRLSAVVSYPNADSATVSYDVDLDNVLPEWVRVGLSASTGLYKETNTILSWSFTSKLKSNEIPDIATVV
Sequence of Follistatin (Homo sapiens) (P19883 whole entry, looked up): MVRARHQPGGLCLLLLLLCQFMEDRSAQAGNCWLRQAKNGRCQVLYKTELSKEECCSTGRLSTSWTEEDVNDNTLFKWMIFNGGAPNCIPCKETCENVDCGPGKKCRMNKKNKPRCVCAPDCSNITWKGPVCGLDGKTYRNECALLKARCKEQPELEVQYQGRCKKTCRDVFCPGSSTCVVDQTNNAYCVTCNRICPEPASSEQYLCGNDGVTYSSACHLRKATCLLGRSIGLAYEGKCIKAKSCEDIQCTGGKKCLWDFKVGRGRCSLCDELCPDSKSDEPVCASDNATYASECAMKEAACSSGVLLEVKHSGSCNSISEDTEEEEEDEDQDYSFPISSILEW
Sequence of Fibroblast growth factor 2 (Homo sapiens) (P09038 whole entry, looked up): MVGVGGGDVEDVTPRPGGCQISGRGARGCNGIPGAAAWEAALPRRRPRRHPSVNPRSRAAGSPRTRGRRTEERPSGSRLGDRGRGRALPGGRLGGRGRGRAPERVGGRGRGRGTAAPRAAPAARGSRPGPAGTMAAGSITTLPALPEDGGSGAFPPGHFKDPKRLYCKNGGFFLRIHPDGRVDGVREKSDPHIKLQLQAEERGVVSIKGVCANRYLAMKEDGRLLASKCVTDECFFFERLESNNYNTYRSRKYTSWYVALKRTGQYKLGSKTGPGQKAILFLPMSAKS
Sequence of Focal adhesion kinase 1 (Homo sapiens) (Q05397 whole entry, looked up): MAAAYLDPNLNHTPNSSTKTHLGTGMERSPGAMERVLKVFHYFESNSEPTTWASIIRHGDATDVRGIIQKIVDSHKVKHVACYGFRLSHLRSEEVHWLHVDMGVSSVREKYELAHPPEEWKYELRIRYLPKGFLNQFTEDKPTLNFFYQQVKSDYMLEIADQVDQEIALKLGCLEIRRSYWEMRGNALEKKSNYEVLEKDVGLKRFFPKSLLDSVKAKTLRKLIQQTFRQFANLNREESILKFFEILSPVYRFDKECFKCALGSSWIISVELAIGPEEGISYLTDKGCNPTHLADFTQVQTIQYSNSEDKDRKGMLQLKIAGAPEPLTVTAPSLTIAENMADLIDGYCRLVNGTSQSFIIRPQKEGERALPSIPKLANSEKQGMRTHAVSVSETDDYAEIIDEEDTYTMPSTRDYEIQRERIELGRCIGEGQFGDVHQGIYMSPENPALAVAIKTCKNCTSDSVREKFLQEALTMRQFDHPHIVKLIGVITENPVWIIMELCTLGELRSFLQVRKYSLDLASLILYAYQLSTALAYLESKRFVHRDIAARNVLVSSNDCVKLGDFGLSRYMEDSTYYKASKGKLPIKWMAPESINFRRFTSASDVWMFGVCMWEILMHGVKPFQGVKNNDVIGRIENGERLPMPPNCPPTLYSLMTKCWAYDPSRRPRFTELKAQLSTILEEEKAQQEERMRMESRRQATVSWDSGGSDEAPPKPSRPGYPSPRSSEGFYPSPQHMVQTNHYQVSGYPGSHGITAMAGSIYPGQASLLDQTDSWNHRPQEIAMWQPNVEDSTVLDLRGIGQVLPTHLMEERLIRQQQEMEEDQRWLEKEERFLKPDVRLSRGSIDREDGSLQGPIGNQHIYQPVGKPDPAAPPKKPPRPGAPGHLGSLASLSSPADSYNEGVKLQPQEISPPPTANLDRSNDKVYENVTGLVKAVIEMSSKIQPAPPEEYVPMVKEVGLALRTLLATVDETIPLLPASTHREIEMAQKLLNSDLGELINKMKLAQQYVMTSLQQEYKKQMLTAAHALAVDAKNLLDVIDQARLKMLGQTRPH
Sequence of Albumin (Bos taurus) (P02769 whole entry, looked up): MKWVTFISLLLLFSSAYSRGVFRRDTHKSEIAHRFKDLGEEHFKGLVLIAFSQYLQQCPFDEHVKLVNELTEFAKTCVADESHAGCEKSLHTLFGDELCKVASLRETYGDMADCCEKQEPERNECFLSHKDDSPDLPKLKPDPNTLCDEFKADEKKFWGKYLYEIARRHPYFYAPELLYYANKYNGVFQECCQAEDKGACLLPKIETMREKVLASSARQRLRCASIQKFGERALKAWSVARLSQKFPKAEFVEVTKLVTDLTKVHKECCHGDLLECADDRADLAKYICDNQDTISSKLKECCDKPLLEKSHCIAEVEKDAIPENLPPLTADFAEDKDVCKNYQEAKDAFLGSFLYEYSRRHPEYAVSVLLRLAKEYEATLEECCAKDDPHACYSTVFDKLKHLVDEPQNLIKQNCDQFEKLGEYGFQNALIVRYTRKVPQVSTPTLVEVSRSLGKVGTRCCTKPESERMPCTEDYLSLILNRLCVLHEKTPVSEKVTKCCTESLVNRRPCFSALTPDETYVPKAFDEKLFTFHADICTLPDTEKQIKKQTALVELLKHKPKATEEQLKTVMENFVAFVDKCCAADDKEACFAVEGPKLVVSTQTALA

SMILES	composite z-score (Albumin (Bos taurus))	composite Z-score [1]	composite z-score [2]	composite z-score [3]	composite z-score [4]	composite z-score [5]	composite z-score [6]	composite z-score (Sam68 (KHDRBS1))	composite z-score [7]	composite z-score [8]	composite z-score [9]	composite z-score [10]	composite z-score [11]	composite z-score [12]	composite z-score [13]	composite z-score [14]	z-score [15]	composite z-score (Lefty1)	composite z-score [16]	z-score [17]
CC(C)C[C@@H]1NC(=O)[C@H]2C[C@@H](C(=O)NCCCCCC[N+](C)(C)C)[C@@H](c3cccc(OCCO)c3)N2C1=O	0.107	0.831 (inactive)	-0.0967	-0.169	0.377	1.02	0.384	0.374	0.964	0.869	2.76	0.381	0.125	-1.08	1.43	1.01	-0.525	0.691	0.432	0.579 (inactive)
CC(C)N1C(=O)[C@@]2(c3ccc([N+](=O)[O-])cc3)CC(=O)N(C3CCCCC3)[C@@H]2c2ccc(CO)cc21	-0.545	0.633 (inactive)	-0.215	-0.12	0.222	-0.0857	0.398	0.123	0.208	0.684	0.111	-0.695	-0.0713	-0.387	1.03	0.356	-0.24	0.297	-0.246	1.1 (inactive)
COc1ccc([Si](C)(C)[C@@H]2[C@@H](CCO)O[C@]3(C(=O)N(Cc4cccc(N5C(=O)c6ccccc6Oc6ccccc65)c4)c4ccccc43)[C@H]2C)cc1	0.326	-0.0368 (inactive)	-0.157	-0.0712	0.411	1.07	0.594	0.554	-0.245	0.276	0.106	0.502	0.121	-0.0703	-0.672	-0.559	-0.368	0.135	0.413	-1.26 (inactive)
CN(C)C(=O)[C@@]1(Cc2ccccc2N=[N+]=[N-])COC(c2ccc(OCCCO)cc2)=N1	0.623	1.69 (inactive)	0.12	-0.268	0.71	1.89	0.0648	0.905	0.118	1.12	0.869	1.22	0.947	1	1.32	1.76	1.76	-0.349	0.51	-3.71 (inactive)
COCCOC(=O)N1C(=O)[C@@]2(c3ccccc31)[C@H](C(=O)N1CCN(c3ncccn3)CC1)[C@H]1C(=O)O[C@H](c3ccccc3)[C@H](c3ccccc3)N1[C@@H]2c1ccc(OCCO)cc1	0.329	2.41 (inactive)	0.32	-0.0029	0.512	1.36	0.341	1.12	0.292	1.13	2.77	1.21	2.12	0.967	1.23	0.891	-0.587	0.612	0.965	-1.3 (inactive)
O=C(CS)NCCCCCCNC(=O)[C@@H]1C[C@@H]2C(=O)N3CCC[C@H]3C(=O)N2[C@@H]1c1cccc(OCCO)c1	0.848	-0.19 (inactive)	-0.225	0.0063	0.635	2.81	-0.0386	1.3	0.454	1.1	0.824	1.13	0.459	0.642	1.1	1.59	0.503	0.361	0.832	-0.681 (inactive)
CCCN1C(=O)[C@]2(Cc3ccccc3)N=C(c3ccc(OCCCO)cc3)O[C@@H]2c2ccccc21	0.727	-0.659 (inactive)	-0.0345	-0.142	0.537	1.86	0.335	1.28	0.777	1.14	1.9	1.22	0.0605	0.962	1.46	1.63	1.44	0.951	0.751	-4.12 (inactive)
COc1ccc(CCNC(=O)[C@@]2(Sc3ccc(C)cc3)CC(=O)N(Cc3cc(C(F)(F)F)cc(C(F)(F)F)c3)[C@@H]2c2ccc(CO)cc2I)cc1	0.259	1.4 (inactive)	-0.193	-0.106	0.684	1.54	0.227	0.677	-0.596	0.759	-0.361	-0.162	0.368	0.562	0.801	-0.525	0.345	0.012	-0.0603	0.664 (inactive)
C=C(C(=O)CC[C@H](OC(=O)c1cccnc1)c1cccc(OCCO)c1)C(C)C	-0.849	0.587 (inactive)	-0.0971	-0.161	0.0143	0.0609	-0.0536	0.481	-0.507	-0.0842	0.0024	-0.498	-0.136	-0.744	-1.01	-0.464	0.838	0.0695	-0.168	-0.894 (inactive)
C=C(COC)/C(=C/C[C@@H](OC(=O)c1ccncc1)c1ccc(CO)o1)c1cnc2ccccc2c1	0.516	1.35 (inactive)	0.412	-0.14	0.951	0.831	0.589	1.3	1.47	1.23	1.87	1.22	0.268	0.973	1.47	1.61	-0.557	1.67	1.56	-2.96 (inactive)
